Pf growth 48h: P. falciparum growth inhibition at 48 hours (one generation). P. falciparum luciferase growth in erythrocytes, 48 h. Potency, µM (highest dose often 28.7 µM), actives largely listed as inhibitors. 310,000 tested, 5.9% active
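Here the parasites carry a stable luciferase gene and grow inside erythrocytes in Albumax-based RPMI medium with compound for one erythrocytic cycle. Activity is scored as loss of luminescent signal.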
Cycloheximide cs: counter-screen hit for Shiga toxin inhibitors, cycloheximide | cell reporter, cycloheximide protein synthesis inhibition counterscreen | max response, % | 300,000 tested, 12% active | AID 2314; in the data active = max response mostly above about 13%, no sharp cut-off; inactive = mostly below about 14%; note: read at 38.3 µM for the half of the compounds with a filed dose
Pf growth 96h: P. falciparum growth inhibition at 96 hours | AID 504834 | 320,000 tested, 6.9% active | P. falciparum luciferase reporter growth, 96 h | Potency, µM (highest dose often 28.7 µM), most hits filed as inhibitors
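Two-generation exposure (96 h) targets delayed-death phenotype. Reporter parasites carrying integrated firefly luciferase, in red cells at 2% hematocrit and 0.05% parasitemia final, kept at 37 C, 5% CO2; luminescence loss indicates inhibition.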
SARS PLpro yeast-1: inhibitors of SARS-CoV papain-like protease in yeast; S. cerevisiae expressing SARS-CoV PLpro, growth rescue; AID 485353; Potency, µM (titrated, usually from 32.9 µM), hits mostly activators; 330,000 tested, 0.19% active; calls by dose curve; note: nearly all actives have a fitted effect of over 55% in size
Shiga toxin inh: inhibitors of Shiga toxin in Vero cells; AID 2315; 290,000 tested, 9.2% active; inhibition, % at 38.7 µM; Vero cells, Shiga toxin protein synthesis inhibition reporter; in the data active = inhibition mostly above about 28%, no sharp cut-off; inactive = mostly below about 43%
NS1 function inh: blocks influenza NS1 protein function; Potency, µM (highest dose often 46.1 µM); 270,000 tested, 0.4% active; AID 2326; calls by dose curve; note: actives are rising curves; nearly all actives have a fitted effect of over 50% in size
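OD600 was taken as the measure of yeast growth restored by compound in an NS1-expressing S. cerevisiae strain. Cells had been washed out of glucose medium and diluted 1:100 into galactose -URA medium, pH 6.0.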
SARS PLpro yeast-2: Rescues yeast growth by inhibiting SARS-CoV PLpro. shares compounds with SARS PLpro yeast-1. yeast expressing SARS-CoV PLpro, growth phenotype rescue. calls only. 1,000 tested, 19% active; call rule not given here
CLK4 ADP-Glo: CLK4 (human) kinase inhibition, ADP-Glo confirmation | shares compounds with Pf growth 48h | recombinant Clk4, RS peptide, ADP-Glo luminescence | Potency, µM (series often up to 80 µM), hits mostly inhibitors | 65 tested, 80% active | AID 1969
Target sequence (Q9HAZ1 whole entry, looked up): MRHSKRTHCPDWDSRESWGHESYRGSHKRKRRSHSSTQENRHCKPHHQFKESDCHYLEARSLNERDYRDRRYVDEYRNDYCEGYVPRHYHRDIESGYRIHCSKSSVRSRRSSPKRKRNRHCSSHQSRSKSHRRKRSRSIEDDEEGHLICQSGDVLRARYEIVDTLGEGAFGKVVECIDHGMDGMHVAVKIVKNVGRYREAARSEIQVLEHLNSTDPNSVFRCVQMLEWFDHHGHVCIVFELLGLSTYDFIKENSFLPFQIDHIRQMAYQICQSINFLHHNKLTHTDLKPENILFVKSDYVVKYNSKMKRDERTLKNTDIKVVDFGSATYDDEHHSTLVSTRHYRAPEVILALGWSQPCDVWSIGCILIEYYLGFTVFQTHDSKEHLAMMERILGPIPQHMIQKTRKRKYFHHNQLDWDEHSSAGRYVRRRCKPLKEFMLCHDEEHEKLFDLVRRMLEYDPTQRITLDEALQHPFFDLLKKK
CLK4 ADP FP: CLK4 (human) inhibition, Transcreener FP confirmation | recombinant Clk4, ADP Transcreener FP, RS peptide | Potency, µM (series often up to 80 µM), most hits filed as inhibitors | shares compounds with Pf growth 48h | AID 1983 | 65 tested, 70% active
Of the large screens only hits and unclear results are named; the others gave an inactive call (follow-up assays come after a bar, where shown); ! = repeats disagree. Shown are actives, neighbours in structure and some others; about 21% of the full set was active somewhere. Unless noted, calls come from the whole dose curve; as a rule, active = well fitted curve in the direction sought with a large enough effect; inconclusive = small, poorly fitted or top-dose-only effect, or another doubt; inactive = no such curve, though single readings can be large; an effect the other way counts as inactive or inconclusive.

Cc1ccccc1OCC(=O)Nc1nnc(C2CCCCC2)s1	none
CCCCCCO	SARS PLpro yeast-1 11µM (no result: Cycloheximide cs, Shiga toxin inh, NS1 function inh) | SARS PLpro yeast-2 inactive
c1coc(-c2ccc3ncnc(NCc4cccs4)c3c2)c1	Pf growth 48h inconclusive, Pf growth 96h inconclusive (no result: Cycloheximide cs, Shiga toxin inh, NS1 function inh) | CLK4 ADP-Glo 28µM | CLK4 ADP FP 28µM
COc1cccc(-c2ccc3ncnc(NCc4cc(C)cs4)c3c2)c1	Pf growth 48h 6.6µM, Pf growth 96h 4.1µM, SARS PLpro yeast-1 6.3µM! (no result: Cycloheximide cs, Shiga toxin inh, NS1 function inh) | SARS PLpro yeast-2 inactive | CLK4 ADP-Glo 0.89µM | CLK4 ADP FP 1.3µM
Cc1csc(CNc2ncnc3ccc(-c4ccccc4Cl)cc23)c1	Pf growth 48h 9.3µM, Pf growth 96h 2.6µM (no result: Cycloheximide cs, Shiga toxin inh, NS1 function inh) | CLK4 ADP-Glo 8.9µM | CLK4 ADP FP inconclusive
Cc1csc(CNc2ncnc3ccc(-c4ccc5c(c4)OCCO5)cc23)c1	Pf growth 48h 12µM, Pf growth 96h inconclusive (no result: Cycloheximide cs, Shiga toxin inh, NS1 function inh) | CLK4 ADP-Glo 0.45µM | CLK4 ADP FP 0.56µM
Clc1cccc(-c2ccc3ncnc(NCc4cccs4)c3c2)c1	Pf growth 48h 12µM, Pf growth 96h 3.3µM (no result: Cycloheximide cs, Shiga toxin inh, NS1 function inh) | CLK4 ADP-Glo 4µM | CLK4 ADP FP 7.9µM
Cc1ccoc1C(=O)N1CCCCC1C(=O)O (stereo not drawn)	none (no result: NS1 function inh)
O=C1c2ccccc2C(=O)N1CCC#Cc1ccc2cc(CCCO)oc(=O)c2c1	none (no result: Pf growth 48h, Cycloheximide cs, Pf growth 96h, Shiga toxin inh, NS1 function inh)
CCc1ccc(Oc2cc(C)nc(N)n2)cc1	Cycloheximide cs 26, SARS PLpro yeast-1 16µM, Shiga toxin inh 65 | SARS PLpro yeast-2 inactive
O=C(NCc1ccc2c(c1)OCO2)c1cc(=O)[nH]c2ccccc12	none
C=CCn1c(=O)c(CCC(=O)Nc2ccc(N3CCOCC3)cc2)nc2cc(C(F)(F)F)ccc21	Pf growth 48h inconclusive, Pf growth 96h inconclusive
COc1ccc(C(CC(=O)O)N2C(=O)CCC2=O)cc1 (stereo not drawn)	none
Clc1ccccc1-c1ccc2ncnc(NCc3cccs3)c2c1	Pf growth 48h 5.9µM, Pf growth 96h 3.7µM (no result: Cycloheximide cs, Shiga toxin inh, NS1 function inh) | CLK4 ADP-Glo 6.3µM | CLK4 ADP FP inconclusive
Cc1cccc(-c2ccc3ncnc(NCc4cccs4)c3c2)c1	Pf growth 48h 3.7µM!, Pf growth 96h 3.3µM, SARS PLpro yeast-1 6.3µM! (no result: Cycloheximide cs, Shiga toxin inh, NS1 function inh) | SARS PLpro yeast-2 inactive | CLK4 ADP-Glo 7.9µM | CLK4 ADP FP 16µM
Cc1cc(C)n2nc(SCC(=O)Nc3ccccc3F)nc2n1	none (no result: Cycloheximide cs, Shiga toxin inh, NS1 function inh)
NC(=O)c1ccc(Oc2ccc(Cl)c3ccccc23)c([N+](=O)[O-])c1	SARS PLpro yeast-1 4.5µM | SARS PLpro yeast-2 inconclusive
CCOc1ccc(CCNC(=O)c2ccc(CS(=O)Cc3ccc(Cl)cc3)o2)cc1 (stereo not drawn)	Pf growth 96h inconclusive, SARS PLpro yeast-1 inconclusive | SARS PLpro yeast-2 inactive
Cc1cc(C(F)(F)F)nc(CCNC(=O)C2CCC(=O)N(Cc3cccc(F)c3)C2)n1 (stereo not drawn)	none
Cc1cccc(-c2ccc3ncnc(NCc4cccnc4)c3c2)c1	Pf growth 48h 9.3µM, Pf growth 96h inconclusive, SARS PLpro yeast-1 6.3µM! (no result: Cycloheximide cs, Shiga toxin inh, NS1 function inh) | SARS PLpro yeast-2 inactive | CLK4 ADP-Glo 6.3µM | CLK4 ADP FP 10µM
CCSc1nnc(N(CCC(=O)O)CCC(=O)O)s1	SARS PLpro yeast-1 inconclusive | SARS PLpro yeast-2 inactive
CCOc1ccccc1NC(=O)c1ccc(OCC)c([N+](=O)[O-])c1	none
Cc1csc(CNc2ncnc3ccc(-c4cccnc4)cc23)c1	Pf growth 48h inconclusive, Pf growth 96h 10µM (no result: Cycloheximide cs, Shiga toxin inh, NS1 function inh) | CLK4 ADP-Glo 4.5µM | CLK4 ADP FP 11µM
CN(CC1CCCO1)S(=O)(=O)c1ccc(C(=O)Nc2ccc(S(N)(=O)=O)cc2)cc1 (stereo not drawn)	SARS PLpro yeast-1 0.4µM | SARS PLpro yeast-2 inactive
Cc1csc(CNc2ncnc3ccc(-c4ccoc4)cc23)c1	Pf growth 48h 13µM!, Pf growth 96h inconclusive (no result: Cycloheximide cs, Shiga toxin inh, NS1 function inh) | CLK4 ADP-Glo 0.56µM | CLK4 ADP FP 0.56µM
Cc1csc(CNc2ncnc3ccc(-c4ccc5c(c4)OCO5)cc23)c1	Pf growth 48h 10µM, Pf growth 96h 3.3µM (no result: Cycloheximide cs, Shiga toxin inh, NS1 function inh) | CLK4 ADP-Glo 0.16µM | CLK4 ADP FP 0.16µM

Source: PubChem
